The campaign covered roughly 5,500 compounds. About 2,000 (36%) were called active. Inconclusive results (about 18%) are left out. No stated cut-off is given here; in the data, active means normalized growth mostly below about 0.91 (no sharp cut-off); inconclusive means no clear call, values can overlap the other calls; inactive means mostly above about 0.92. This is one part of the list.
Assay: chemical genetic growth profiling, strain panel (AID 1159580);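 further: tested at 20 µM; growth read once vehicle control cultures reached saturation at 30 °C; 1 = growth at the plate median or of vehicle wells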
Conditions: S. cerevisiae deletion strains, growth OD
[1] = locus YGR078C, strain PAC10, stronger effect = lower value
[2] = locus YJR075W, strain HOC1, stronger effect = lower value
[3] = locus YMR263W, strain SAP30, stronger effect = lower value
[4] = locus YNL128W, strain TEP1, stronger effect = lower value
[5] = locus YNL153C, strain GIM3, stronger effect = lower value
[6] = locus YNL322C, strain KRE1, stronger effect = lower value
[7] = locus YPL055C, strain LGE1, stronger effect = lower value
[8] = locus YPL241C, strain CIN2, stronger effect = lower value

Measured: normalized growth

Cn1cc(C(F)(F)F)nc1-c1ccc(OCC(O)CNCCOc2ccc(O)c(C(N)=O)c2)cc1 (configuration not stated)
inactive: locus YAL040C, strain CLN3, stronger effect = lower value 0.996 | locus YCL061C, strain MRC1 (second series), stronger effect = lower value 1 | locus YDR363W, strain ESC2, stronger effect = lower value 1.01 | locus YER002W, strain NOP16, stronger effect = lower value 1.04 | [1] 1.01 | [2] 1 | [3] 1.01 | [4] 1.02 | [5] 1.01 | locus YNL175C, strain NOP13, stronger effect = lower value 1.05 | locus YNL197C, strain WHI3, stronger effect = lower value 1.03 | locus YNL224C, strain SQS1, stronger effect = lower value 1.04 | [6] 1.03 | locus YOR083W, strain WHI5 (second series), stronger effect = lower value 0.987 | [7] 1.01 | [8] 1

CC(C)(C)c1ccc(CSc2nc(N)cc(=O)[nH]2)cc1
inactive: locus YAL013W, strain DEP1, stronger effect = lower value 0.993 | locus YBR229C, strain ROT2, stronger effect = lower value 1.02 | locus YCL061C, strain MRC1, stronger effect = lower value 0.998 | locus YDL101C, strain DUN1, stronger effect = lower value 0.981 | locus YDL134C, strain PPH21, stronger effect = lower value 1.01 | locus YDR150W, strain NUM1, stronger effect = lower value 0.949 | locus YEL061C, strain CIN8, stronger effect = lower value 0.995 | [1] 1 | locus YGR229C, strain SMI1, stronger effect = lower value 1.01 | locus YHR030C, strain SLT2, stronger effect = lower value 0.988 | locus YHR087W, strain rtc3, stronger effect = lower value 0.993 | locus YJL187C, strain SWE1, stronger effect = lower value 0.985 | locus YJR043C, strain POL32, stronger effect = lower value 1.01 | [2] 1.01 | locus YKL190W, strain CNB1, stronger effect = lower value 1.02 | locus YLR039C, strain RIC1, stronger effect = lower value 1.02 | locus YLR058C, strain SHM2 (second series), stronger effect = lower value 1.01 | locus YLR085C, strain ARP6, stronger effect = lower value 0.898 | locus YLR262C, strain YPT6, stronger effect = lower value 1.09 | locus YML094W, strain GIM5, stronger effect = lower value 0.975 | locus YMR219W, strain ESC1, stronger effect = lower value 1 | [3] 1.01 | locus YMR307W, strain GAS1, stronger effect = lower value 0.855 | [4] 1.01 | [5] 1.01 | locus YNL298W, strain CLA4 (second series), stronger effect = lower value 1.01 | [6] 1 | locus YNR030W, strain Alg12, stronger effect = lower value 1.01 | [7] 0.862 | [8] 0.972 | locus YPR135W, strain CTF4, stronger effect = lower value 0.949
